Measured values taken from PubChem BioAssay (Tox21).
Inconclusive results are not listed. Activity calls are given as the source filed them. Unless noted, calls follow the shape of the full dose curve.

Assays:
[1] = Nuclear factor erythroid 2-related factor 2/antioxidant responsive element (Nrf2/ARE) small molecule agonists: qHTS cell viability counter screen in human keratinocytes (AID 1919968; active = well fitted curve in the direction sought with a large enough effect in the repeat runs; an effect the other way counts as inactive or inconclusive; also: nearly all actives have a fitted effect of over 55% in size; also: potency is read from the fitted curve at half-maximal effect)
Procedure, shortened: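 Stably transfected HaCaT (KeratinoSens), 1,500/well. Test agents in DMSO were applied for 23 h, 37 C/5% CO2. CellTiter-Fluor was incubated 1 h before the fluorescence read.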

[2] = Nuclear factor erythroid 2-related factor 2/antioxidant responsive element (Nrf2/ARE) small molecule agonists: luciferase reporter gene qHTS assay in human keratinocytes (AID 1919969); also: nearly all actives have a fitted effect of over 35% in size; also: potency is read from the fitted curve at half-maximal effect
[3] = target: Gonadotropin-releasing hormone receptor (Homo sapiens) (UniProt P30968); assay: Human gonadotropin-releasing hormone receptor (GnRHR) small molecule agonists, calcium flux assay in GnRHR-HEK293 cells (AID 1920063); also: nearly all actives have a fitted effect of over 35% in size
Sequence of Gonadotropin-releasing hormone receptor (Homo sapiens) (P30968 whole entry, looked up): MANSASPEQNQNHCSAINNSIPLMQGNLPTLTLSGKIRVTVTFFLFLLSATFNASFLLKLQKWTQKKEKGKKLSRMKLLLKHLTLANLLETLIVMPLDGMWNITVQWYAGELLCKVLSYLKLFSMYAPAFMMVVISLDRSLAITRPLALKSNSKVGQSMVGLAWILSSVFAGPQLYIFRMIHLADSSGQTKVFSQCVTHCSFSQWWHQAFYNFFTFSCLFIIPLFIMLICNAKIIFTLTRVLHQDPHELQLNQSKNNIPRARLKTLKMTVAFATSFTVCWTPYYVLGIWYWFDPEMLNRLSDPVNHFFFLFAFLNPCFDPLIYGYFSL
Procedure, shortened: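 Stable human GnRHR HEK293 line. 18 h plating, then calcium dye for 1 h at 37 C. Agonist-mode compound addition from DMSO stocks; fluorescence monitored 3 min.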

[4] = target: KiSS-1 receptor (Homo sapiens) (UniProt Q969F8); assay: Human kisspeptin (KISS1R) small molecule agonists, calcium flux assay in KISS1R-HEK293 cells (AID 1920064; active = well fitted curve in the direction sought with a large enough effect in the repeat runs; an effect the other way counts as inactive or inconclusive)
Sequence of KiSS-1 receptor (Homo sapiens) (Q969F8 whole entry, looked up): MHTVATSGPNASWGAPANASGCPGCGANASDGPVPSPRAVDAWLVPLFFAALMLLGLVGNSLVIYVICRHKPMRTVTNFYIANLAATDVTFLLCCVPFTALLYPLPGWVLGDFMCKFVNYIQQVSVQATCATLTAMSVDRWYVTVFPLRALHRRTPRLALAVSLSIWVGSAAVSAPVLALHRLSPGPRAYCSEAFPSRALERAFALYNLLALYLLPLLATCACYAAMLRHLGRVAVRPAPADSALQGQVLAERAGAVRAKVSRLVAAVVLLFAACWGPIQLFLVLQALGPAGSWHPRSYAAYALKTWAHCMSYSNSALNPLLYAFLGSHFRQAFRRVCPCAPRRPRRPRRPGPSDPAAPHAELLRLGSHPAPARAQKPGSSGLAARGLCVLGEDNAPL
Procedure, shortened: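 After overnight (18 h) culture at 37 C/5% CO2, human KISS1R-HEK293 cells received calcium dye for 1 h, then test compound; emission at 540 nm (excitation 480 nm) was tracked for 3 min.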

[5] = G protein-coupled receptor (GPCR) small molecule agonists, calcium flux assay: HEK293 wild type cell line counter screen (AID 1920065)
Procedure, shortened: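 Following 18 h incubation at 37 C/5% CO2, plates got calcium dye for 1 h; compounds, ATP or DMSO were then pinned in and fluorescence followed kinetically (480/540 nm).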

[6] = p53 small molecule agonists, cell-based qHTS assay with rat liver microsomes (AID 1963578)
Procedure, shortened: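 p53RE-bla cells, 4,000/well, pre-incubated 5 h, then given compounds plus rat liver microsomes (0.5 mg/mL final) and NADPH (0.5 mg/mL final). Incubation 16 h at 37 C; beta-lactamase reporter read by LiveBLAzer fluorescence after 2 h at room temperature.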

[7] = p53 small molecule agonists, cell-based qHTS assay with human liver microsomes: qHTS cell viability counter screen (AID 1963579); also: nearly all actives have a fitted effect of over 45% in size; also: potency is read from the fitted curve at half-maximal effect
Procedure, shortened: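 p53RE-bla cells, 4,000/well, dosed 5 hours after plating, with human liver microsomes (0.5 mg/mL final) plus NADPH (0.5 mg/mL final), 16 hours at 37 C. Viability read as CellTiter-Glo luminescence after 30 min at room temperature.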

[8] = p53 small molecule agonists, cell-based qHTS assay with rat liver microsomes: qHTS cell viability counter screen (AID 1963580); also: nearly all actives have a fitted effect of over 45% in size
Procedure, shortened: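 Luminescent ATP readout (CellTiter-Glo, 30 min at room temperature) reports viability of p53RE-bla HCT-116 cells after 16 h at 37 C with test compounds under metabolic activation by rat liver microsomes and NADPH at 0.5 mg/mL final each.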

[9] = p53 small molecule agonists, cell-based qHTS assay: qHTS cell viability counter screen (AID 1963581); also: nearly all actives have a fitted effect of over 45% in size; also: potency is read from the fitted curve at half-maximal effect
Procedure, shortened: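 qHTS counter screen: 16 h compound exposure at 37 C of p53RE-bla HCT-116 cells (4,000 per well, seeded 5 h prior), cell viability by ATP luminescence.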

[10] = p53 small molecule agonists, cell-based qHTS assay (AID 1963582; active = well fitted activation curve with a large enough effect in the signal ratio in the repeat runs, not every such curve was filed as active; the % refers to the signal ratio)
Procedure, shortened: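 Measured: fluorescence from cleaved LiveBLAzer substrate. System: p53RE-bla cells, 16 h compound treatment at 37 C, 2 h substrate step at room temperature.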

[11] = target: 5-hydroxytryptamine receptor 2A (Homo sapiens) (UniProt P28223); assay: 5-hydroxytryptamine receptor 2A (HTR2A) small molecule antagonists, cell-based qHTS assay (AID 1963586); also: nearly all actives have a fitted effect of over 45% in size
Sequence of 5-hydroxytryptamine receptor 2A (Homo sapiens) (P28223 whole entry, looked up): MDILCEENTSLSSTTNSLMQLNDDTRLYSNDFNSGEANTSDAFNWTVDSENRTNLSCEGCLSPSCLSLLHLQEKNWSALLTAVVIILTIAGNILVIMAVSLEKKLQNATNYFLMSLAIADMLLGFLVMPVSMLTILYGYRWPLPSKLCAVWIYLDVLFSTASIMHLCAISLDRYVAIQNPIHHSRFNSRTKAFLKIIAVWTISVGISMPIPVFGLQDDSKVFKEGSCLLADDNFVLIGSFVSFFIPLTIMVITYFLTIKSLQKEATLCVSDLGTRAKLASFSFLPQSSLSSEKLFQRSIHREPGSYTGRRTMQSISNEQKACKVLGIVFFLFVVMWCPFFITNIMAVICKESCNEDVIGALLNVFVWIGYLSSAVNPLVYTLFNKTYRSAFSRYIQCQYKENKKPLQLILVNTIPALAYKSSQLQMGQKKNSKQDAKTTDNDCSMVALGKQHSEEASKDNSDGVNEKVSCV
Procedure, shortened: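 CHO cells stably expressing human HTR2A were plated for 18 h at 37 C, then loaded with calcium dye for 1 h. Compounds were preincubated 5 min at room temperature before DOI (4 nM solution) was added. Kinetic fluorescence was read for 3 min.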

[12] = target: 5-hydroxytryptamine receptor 2A (Homo sapiens) (UniProt P28223); assay: 5-hydroxytryptamine receptor 2A (HTR2A) small molecule agonists, cell-based qHTS assay (AID 1963587); also: nearly all actives have a fitted effect of over 30% in size
Procedure, shortened: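 HTR2A-CHO cells, plated 18 h at 37 C/5% CO2, dye-loaded 1 h at 37 C; compounds in DMSO added by pin tool (agonist mode). Intracellular calcium flux read as kinetic fluorescence on FDSS over 2 min at 1 s intervals.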

[13] = target: Muscarinic acetylcholine receptor M1 (Homo sapiens) (UniProt P11229); assay: Cholinergic receptor muscarinic 1 (CHRM1) small molecule antagonists, cell-based qHTS assay (AID 1963588); also: nearly all actives have a fitted effect of over 40% in size
Sequence of Muscarinic acetylcholine receptor M1 (Homo sapiens) (P11229 whole entry, looked up): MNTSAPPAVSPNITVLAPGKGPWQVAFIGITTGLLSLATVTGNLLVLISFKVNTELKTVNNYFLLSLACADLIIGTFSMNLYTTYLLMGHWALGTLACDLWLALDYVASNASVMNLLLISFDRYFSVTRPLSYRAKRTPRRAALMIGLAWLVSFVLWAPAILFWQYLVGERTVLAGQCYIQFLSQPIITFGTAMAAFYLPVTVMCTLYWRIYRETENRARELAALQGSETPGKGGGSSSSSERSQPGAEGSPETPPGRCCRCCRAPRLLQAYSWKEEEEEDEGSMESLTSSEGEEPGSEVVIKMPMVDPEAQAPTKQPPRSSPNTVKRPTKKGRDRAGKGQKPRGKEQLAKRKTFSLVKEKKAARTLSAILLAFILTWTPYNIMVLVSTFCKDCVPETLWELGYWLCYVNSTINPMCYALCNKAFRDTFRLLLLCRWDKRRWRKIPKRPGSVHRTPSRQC
Procedure, shortened: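 Compounds were tested at 15 concentrations in three independent runs. Dye-loaded CHRM1-CHO cells were exposed 5 min at room temperature before stimulation by acetylcholine added at 50nM. Intracellular calcium was read kinetically on FDSS for 3 min.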

[14] = target: Muscarinic acetylcholine receptor M1 (Homo sapiens) (UniProt P11229); assay: Cholinergic receptor muscarinic 1 (CHRM1) small molecule agonists, cell-based qHTS assay (AID 1963589); also: nearly all actives have a fitted effect of over 35% in size
Procedure, shortened: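 Kinetic fluorescence (1 s intervals) of calcium-sensitive dye in human M1 CHO cells after compound addition; cells pre-incubated 18 h at 37 C/5% CO2 and dye-loaded 1 h.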

[15] = cAMP Responsive Elements (CRE) small molecule agonists, cell-based qHTS assay (AID 1963590)
Procedure, shortened: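 Test agents in DMSO were incubated 3 h at 37 C/5% CO2 with CRE-bla HEK 293T cells seeded 18 h earlier; LiveBLAzer B/G FRET substrate was added and read after 2 h at room temperature.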

[16] = cAMP Responsive Elements (CRE) small molecule antagonists, cell-based qHTS assay (AID 1963591; active = well fitted inhibition curve with a large enough effect in the signal ratio in the repeat runs, not every such curve was filed as active; the % refers to the signal ratio)
Procedure, shortened: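 Reporter line CRE-bla HEK 293T in dialyzed-FBS DMEM; cells preincubated 18 h, treated 3 h with compound plus NKH477 (0.25 uM final); LiveBLAzer FRET, 2 h RT.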

[17] = target: Beta-2 adrenergic receptor (Homo sapiens) (UniProt P07550); assay: Adrenergic beta2 receptor (ADRB2) small molecule antagonists, cell-based qHTS assay (AID 1963592); also: series mostly up to about 92 µM; nearly all actives have a fitted effect of over 50% in size
Sequence of Beta-2 adrenergic receptor (Homo sapiens) (P07550 whole entry, looked up): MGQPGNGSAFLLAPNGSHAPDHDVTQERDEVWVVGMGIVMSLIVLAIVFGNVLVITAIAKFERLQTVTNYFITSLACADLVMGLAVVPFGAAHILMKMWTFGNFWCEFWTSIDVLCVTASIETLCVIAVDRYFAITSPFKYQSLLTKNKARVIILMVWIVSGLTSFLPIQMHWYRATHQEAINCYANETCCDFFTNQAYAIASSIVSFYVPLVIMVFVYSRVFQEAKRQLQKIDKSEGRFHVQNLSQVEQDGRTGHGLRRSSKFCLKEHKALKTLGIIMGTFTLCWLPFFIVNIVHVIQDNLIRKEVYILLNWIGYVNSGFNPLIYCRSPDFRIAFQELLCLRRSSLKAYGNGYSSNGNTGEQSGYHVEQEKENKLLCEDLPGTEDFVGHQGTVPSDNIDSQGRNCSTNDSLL
Procedure, shortened: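 Assay format: CHO-ADRB2 cells, 18-20hr seeding at 37C/5% CO2, then compound plus 1nM isoproterenol agonist mix for 0.5hr RT. Homogeneous time-resolved fluorescence cAMP detection after 1hr, expressed as 665/615 nm ratio.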

[18] = target: D(2) dopamine receptor (Homo sapiens) (UniProt P14416); assay: Dopamine D2 receptor (DRD2) small molecule agonists, cell-based qHTS assay (AID 1963594); also: nearly all actives have a fitted effect of over 35% in size
Sequence of D(2) dopamine receptor (Homo sapiens) (P14416 whole entry, looked up): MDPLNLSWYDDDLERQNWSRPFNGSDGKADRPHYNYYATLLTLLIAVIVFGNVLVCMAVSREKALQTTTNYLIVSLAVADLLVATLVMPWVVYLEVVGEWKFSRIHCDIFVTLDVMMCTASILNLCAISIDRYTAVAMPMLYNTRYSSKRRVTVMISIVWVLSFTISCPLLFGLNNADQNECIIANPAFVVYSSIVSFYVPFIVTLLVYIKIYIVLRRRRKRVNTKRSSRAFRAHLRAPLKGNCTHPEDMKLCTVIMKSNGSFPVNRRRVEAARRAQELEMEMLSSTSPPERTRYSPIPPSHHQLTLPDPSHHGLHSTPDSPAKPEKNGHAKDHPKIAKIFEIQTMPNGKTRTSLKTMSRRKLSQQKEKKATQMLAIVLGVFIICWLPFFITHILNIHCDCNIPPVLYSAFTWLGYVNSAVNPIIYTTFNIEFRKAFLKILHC
Procedure, shortened: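 HEK293 cells stably expressing DRD2 were cultured 24 h at 37 C, then given Ro20-1724 (0.1 mM final) and compounds for 10 min at room temperature. NKH477 (200nM) was then added for 30 min. cAMP was read by HTRF.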

[19] = target: D(2) dopamine receptor (Homo sapiens) (UniProt P14416); assay: Dopamine D2 receptor (DRD2) small molecule antagonists, cell-based qHTS assay (AID 1963595; active = well fitted inhibition curve with a large enough effect in the signal ratio in the repeat runs, with a control signal flat; the % refers to the signal ratio)
Procedure, shortened: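 In this cell-based antagonist screen, compounds act for 10 min at room temperature before a 30 min challenge with 12 nM quinpirole and 200 nM NKH477. cAMP is quantified by HTRF competition in DRD2-HEK293 cells containing 0.1 mM Ro20-1724.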

[20] = target: Beta-2 adrenergic receptor (Homo sapiens) (UniProt P07550); assay: Adrenergic beta2 receptor (ADRB2) small molecule agonists, cell-based qHTS assay (AID 1963593);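 also: CHO cells stably overexpressing human ADRB2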
Procedure, shortened: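 CHO cells stably over-expressing ADRB2 were plated overnight at 37C, then dosed with compounds plus a stimulation mix containing 100uM IBMX and 25uM Ro-20-1724 for 0.5hr at room temperature. cAMP was measured by HTRF competition, 1hr.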

Measured: Potency

O=C=Nc1ccc(Cl)c(Cl)c1
not listed: [20]
inactive: all other assays above

O=C1NCCN1
not listed: [18] | [20]
inactive: all other assays above

CCCCC(CC)COP(=O)(O)O (stereo unspecified)
not listed: [6] | [10] | [20]
inactive: all other assays above

CCO[Si](CC(C)C)(OCC)OCC
not listed: [6] | [10] | [20]
inactive: all other assays above

O=C(O)Cc1cc(I)c(Oc2cc(I)c(O)c(I)c2)c(I)c1
inactive: [1] | [3] | [4] | [5] | [8] | [13] | [14] | [17] | [18]
active: [2] 30 µM | [7] 17.9 µM | [9] 22.5 µM

CC(CN=Cc1ccccc1O)N=Cc1ccccc1O (stereo unspecified)
not listed: [6] | [12]
inactive: all other assays above

O=C(Cl)c1cc(Cl)cc(Cl)c1
not listed: [6] | [7] | [8] | [16]
inactive: all other assays above

Nc1ccc(-c2ccc(F)cc2)cc1
not listed: [6] | [11] | [16] | [19] | [20]
inactive: all other assays above

O=C1c2ccccc2-c2ccccc21
not listed: [6] | [20]
inactive: all other assays above

COCCOC(=O)CC#N
not listed: [6]
inactive: all other assays above

COc1cc(NS(=O)(=O)c2ccc(N)cc2)nc(C)n1
not listed: [6] | [8] | [11]
inactive: all other assays above

O=C(O)CCCCCCCCCC(=O)O
not listed: [6] | [10] | [20]
inactive: all other assays above

COC(=O)c1ccc(C(=O)O)cc1
not listed: [6] | [9] | [11] | [14] | [20]
inactive: all other assays above

c1csc(SSc2cccs2)c1
active: [1] 15.4 µM | [2] 6.11 µM
not listed: [6] | [8]
inactive: all other assays above

CNC(=S)NN
active: [1] 12.2 µM | [2] 6.11 µM
not listed: [7] | [8] | [10] | [16] | [18]
inactive: all other assays above
